PubChem BioAssay (Tox21)
Inconclusive results are not listed. Active and inactive are the calls of the source. Unless noted, the call rests on the fitted dose curve.

Key:
[1] = target: KiSS-1 receptor (Homo sapiens) (UniProt Q969F8); experiment: Human kisspeptin (KISS1R) small molecule agonists, calcium flux assay in KISS1R-HEK293 cells (AID 1920064; active means well fitted activation curve with a large enough effect in the repeat runs; further: on the % scale 0 is the no-effect control and ±100 the full control effect)
Summary of the method: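 After overnight (18 h) culture at 37 C/5% CO2, human KISS1R-HEK293 cells received calcium dye for 1 h, then test compound; emission at 540 nm (excitation 480 nm) was tracked for 3 min.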

[2] = G protein-coupled receptor (GPCR) small molecule agonists, calcium flux assay: HEK293 wild type cell line counter screen (AID 1920065); further: on the % scale 0 is the no-effect control and ±100 the full control effect
Summary of the method: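 Following 18 h incubation at 37 C/5% CO2, plates got calcium dye for 1 h; compounds, ATP or DMSO were then pinned in and fluorescence followed kinetically (480/540 nm).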

[3] = p53 small molecule agonists, cell-based qHTS assay with human liver microsomes: qHTS cell viability counter screen (AID 1963579); further: on the % scale 0 is the no-effect control and ±100 the full control effect; nearly all actives have a fitted effect of over 45% in size
Summary of the method: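 In this multiplexed counter screen, the reporter plates were subsequently treated with CellTiter-Glo so that cell viability, reflected by luminescence, could be recorded for p53RE-bla cells dosed 16 h with compounds under microsomal activation (HLM and NADPH).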

[4] = p53 small molecule agonists, cell-based qHTS assay with rat liver microsomes: qHTS cell viability counter screen (AID 1963580); further: on the % scale 0 is the no-effect control and ±100 the full control effect; nearly all actives have a fitted effect of over 45% in size
Summary of the method: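 After the beta-lactamase ratio was read, CellTiter-Glo was added to the same wells and luminescence measured at 30 min; cells had been treated 16 h at 37 C with compounds, rat liver microsomes and NADPH (0.5 mg/mL final each).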

[5] = p53 small molecule agonists, cell-based qHTS assay: qHTS cell viability counter screen (AID 1963581); further: on the % scale 0 is the no-effect control and ±100 the full control effect; nearly all actives have a fitted effect of over 45% in size
Summary of the method: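 qHTS counter screen: 16 h compound exposure at 37 C of p53RE-bla HCT-116 cells (4,000 per well, seeded 5 h prior), cell viability by ATP luminescence.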

[6] = target: 5-hydroxytryptamine receptor 2A (Homo sapiens) (UniProt P28223); experiment: 5-hydroxytryptamine receptor 2A (HTR2A) small molecule antagonists, cell-based qHTS assay (AID 1963586); further: on the % scale 0 is the no-effect control and ±100 the full control effect; nearly all actives have a fitted effect of over 45% in size
Summary of the method: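 CHO cells stably expressing human HTR2A were plated for 18 h at 37 C, then loaded with calcium dye for 1 h. Compounds were preincubated 5 min at room temperature before DOI (4 nM solution) was added. Kinetic fluorescence was read for 3 min.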

[7] = target: 5-hydroxytryptamine receptor 2A (Homo sapiens) (UniProt P28223); experiment: 5-hydroxytryptamine receptor 2A (HTR2A) small molecule agonists, cell-based qHTS assay (AID 1963587); further: on the % scale 0 is the no-effect control and ±100 the full control effect; nearly all actives have a fitted effect of over 30% in size
Summary of the method: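 CHO cells stably expressing human HTR2A, plated 18 h, loaded with calcium dye 1 h at 37 C. Agonist mode: compounds added and intracellular calcium fluorescence recorded kinetically for 2 min at 1 sec intervals.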

[8] = target: Muscarinic acetylcholine receptor M1 (Homo sapiens) (UniProt P11229); experiment: Cholinergic receptor muscarinic 1 (CHRM1) small molecule antagonists, cell-based qHTS assay (AID 1963588); further: on the % scale 0 is the no-effect control and ±100 the full control effect; nearly all actives have a fitted effect of over 40% in size
Summary of the method: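 Compounds were tested at 15 concentrations in three independent runs. Dye-loaded CHRM1-CHO cells were exposed 5 min at room temperature before stimulation by acetylcholine added at 50nM. Intracellular calcium was read kinetically on FDSS for 3 min.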

[9] = cAMP Responsive Elements (CRE) small molecule agonists, cell-based qHTS assay (AID 1963590); further: on the % scale 0 is the no-effect control and ±100 the full control effect
Summary of the method: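 Test agents in DMSO were incubated 3 h at 37 C/5% CO2 with CRE-bla HEK 293T cells seeded 18 h earlier; LiveBLAzer B/G FRET substrate was added and read after 2 h at room temperature.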

[10] = cAMP Responsive Elements (CRE) small molecule antagonists, cell-based qHTS assay (AID 1963591; active means well fitted inhibition curve with a large enough effect in the signal ratio in the repeat runs, not every such curve was filed as active; the % refers to the signal ratio; further: on the % scale 0 is the no-effect control and ±100 the full control effect)
Summary of the method: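 Reporter line CRE-bla HEK 293T in dialyzed-FBS DMEM; cells preincubated 18 h, treated 3 h with compound plus NKH477 (0.25 uM final); LiveBLAzer FRET, 2 h RT.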

[11] = target: Beta-2 adrenergic receptor (Homo sapiens) (UniProt P07550); experiment: Adrenergic beta2 receptor (ADRB2) small molecule antagonists, cell-based qHTS assay (AID 1963592); further: series mostly up to about 92 µM; on the % scale 0 is the no-effect control and ±100 the full control effect; nearly all actives have a fitted effect of over 50% in size
Summary of the method: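 Assay format: CHO-ADRB2 cells, 18-20hr seeding at 37C/5% CO2, then compound plus 1nM isoproterenol agonist mix for 0.5hr RT. Homogeneous time-resolved fluorescence cAMP detection after 1hr, expressed as 665/615 nm ratio.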

[12] = target: Beta-2 adrenergic receptor (Homo sapiens) (UniProt P07550); experiment: Adrenergic beta2 receptor (ADRB2) small molecule agonists, cell-based qHTS assay (AID 1963593)
Summary of the method: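 CHO cells stably over-expressing ADRB2 were plated overnight at 37C, then dosed with compounds plus a stimulation mix containing 100uM IBMX and 25uM Ro-20-1724 for 0.5hr at room temperature. cAMP was measured by HTRF competition, 1hr.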

[13] = target: D(2) dopamine receptor (Homo sapiens) (UniProt P14416); experiment: Dopamine D2 receptor (DRD2) small molecule agonists, cell-based qHTS assay (AID 1963594); further: on the % scale 0 is the no-effect control and ±100 the full control effect; nearly all actives have a fitted effect of over 35% in size
Summary of the method: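 HEK293 cells stably expressing human DRD2, pre-treated with PDE inhibitor Ro20-1724 (0.1 mM final) and compound 10 min at room temperature, then stimulated with NKH477 (200nM […]) for 30 min. cAMP read by HTRF (665/620 nm).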

[14] = target: D(2) dopamine receptor (Homo sapiens) (UniProt P14416); experiment: Dopamine D2 receptor (DRD2) small molecule antagonists, cell-based qHTS assay (AID 1963595; active means well fitted inhibition curve with a large enough effect in the signal ratio in the repeat runs, with a control signal flat; the % refers to the signal ratio; further: on the % scale 0 is the no-effect control and ±100 the full control effect)
Summary of the method: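 Cells were plated and grown for 24 h at 37 °C. Ro20-1724 (0.1 mM final) went in first, then compound for 10 min. NKH477 (200 nM) with quinpirole (12 nM) followed for 30 min at RT, then HTRF detection reagents for 1 h.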

[15] = target: Muscarinic acetylcholine receptor M1 (Homo sapiens) (UniProt P11229); experiment: Cholinergic receptor muscarinic 1 (CHRM1) small molecule agonists, cell-based qHTS assay (AID 1963589); further: on the % scale 0 is the no-effect control and ±100 the full control effect; nearly all actives have a fitted effect of over 35% in size
Summary of the method: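 Kinetic fluorescence (1 s intervals) of calcium-sensitive dye in human M1 CHO cells after compound addition; cells pre-incubated 18 h at 37 C/5% CO2 and dye-loaded 1 h.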

[16] = target: Gonadotropin-releasing hormone receptor (Homo sapiens) (UniProt P30968); experiment: Human gonadotropin-releasing hormone receptor (GnRHR) small molecule agonists, calcium flux assay in GnRHR-HEK293 cells (AID 1920063); further: on the % scale 0 is the no-effect control and ±100 the full control effect; nearly all actives have a fitted effect of over 35% in size
Summary of the method: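 Stable human GnRHR HEK293 line. 18 h plating, then calcium dye for 1 h at 37 C. Agonist-mode compound addition from DMSO stocks; fluorescence monitored 3 min.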

[17] = p53 small molecule agonists, cell-based qHTS assay with human liver microsomes (AID 1963577)
Summary of the method: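 16 h, 37 C exposure of p53RE-bla cells to compounds with human liver microsomes and NADPH (0.5 mg/mL final each); detection via LiveBLAzer mixture, 2 h dark at room temperature.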

[18] = p53 small molecule agonists, cell-based qHTS assay with rat liver microsomes (AID 1963578); further: on the % scale 0 is the no-effect control and ±100 the full control effect
Summary of the method: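 With rat liver microsomes and NADPH present (0.5 mg/mL final each), p53RE-bla cells are treated with compound for 16 h at 37 C. LiveBLAzer detection mixture is then applied for 2 h at room temperature in the dark.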

[19] = p53 small molecule agonists, cell-based qHTS assay (AID 1963582; active means well fitted activation curve with a large enough effect in the signal ratio in the repeat runs, not every such curve was filed as active; the % refers to the signal ratio; further: on the % scale 0 is the no-effect control and ±100 the full control effect)
Summary of the method: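 Measured: fluorescence from cleaved LiveBLAzer substrate. System: p53RE-bla cells, 16 h compound treatment at 37 C, 2 h substrate step at room temperature.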

[20] = Nuclear factor erythroid 2-related factor 2/antioxidant responsive element (Nrf2/ARE) small molecule agonists: luciferase reporter gene qHTS assay in human keratinocytes (AID 1919969); further: potency means the concentration at half of the fitted maximal effect; nearly all actives have a fitted effect of over 35% in size

Sequence of 5-hydroxytryptamine receptor 2A (Homo sapiens) (P28223 whole entry, looked up): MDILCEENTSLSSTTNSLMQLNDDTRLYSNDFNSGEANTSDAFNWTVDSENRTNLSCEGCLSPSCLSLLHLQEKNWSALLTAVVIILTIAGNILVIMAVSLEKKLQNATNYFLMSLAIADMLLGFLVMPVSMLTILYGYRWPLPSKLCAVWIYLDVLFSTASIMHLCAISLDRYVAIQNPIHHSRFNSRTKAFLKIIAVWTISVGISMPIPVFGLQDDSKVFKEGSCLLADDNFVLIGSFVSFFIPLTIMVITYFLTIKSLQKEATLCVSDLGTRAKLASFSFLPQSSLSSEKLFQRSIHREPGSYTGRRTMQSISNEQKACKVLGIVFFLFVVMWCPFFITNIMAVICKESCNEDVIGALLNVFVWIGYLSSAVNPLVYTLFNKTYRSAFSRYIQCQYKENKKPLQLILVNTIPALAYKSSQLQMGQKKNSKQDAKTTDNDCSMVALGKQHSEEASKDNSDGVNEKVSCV
Sequence of Beta-2 adrenergic receptor (Homo sapiens) (P07550 whole entry, looked up): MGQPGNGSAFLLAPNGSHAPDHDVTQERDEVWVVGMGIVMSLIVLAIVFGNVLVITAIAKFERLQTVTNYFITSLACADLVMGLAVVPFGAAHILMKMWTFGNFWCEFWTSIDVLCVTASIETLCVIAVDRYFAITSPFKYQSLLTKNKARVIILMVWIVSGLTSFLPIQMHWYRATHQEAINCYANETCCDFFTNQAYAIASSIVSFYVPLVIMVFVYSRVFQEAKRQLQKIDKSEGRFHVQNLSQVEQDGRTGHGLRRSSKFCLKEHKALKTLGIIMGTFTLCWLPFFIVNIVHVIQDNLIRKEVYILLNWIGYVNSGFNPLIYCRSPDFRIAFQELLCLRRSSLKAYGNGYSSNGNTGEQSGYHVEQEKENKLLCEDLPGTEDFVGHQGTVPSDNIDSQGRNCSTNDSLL
Sequence of Gonadotropin-releasing hormone receptor (Homo sapiens) (P30968 whole entry, looked up): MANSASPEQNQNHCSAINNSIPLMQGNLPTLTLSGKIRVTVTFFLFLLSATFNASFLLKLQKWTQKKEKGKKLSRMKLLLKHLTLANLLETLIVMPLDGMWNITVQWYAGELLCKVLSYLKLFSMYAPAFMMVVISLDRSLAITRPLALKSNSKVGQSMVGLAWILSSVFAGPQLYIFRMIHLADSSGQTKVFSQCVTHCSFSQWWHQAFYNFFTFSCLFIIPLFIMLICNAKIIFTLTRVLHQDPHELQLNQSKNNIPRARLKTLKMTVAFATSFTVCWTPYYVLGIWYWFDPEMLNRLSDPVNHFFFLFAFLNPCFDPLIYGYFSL
Sequence of KiSS-1 receptor (Homo sapiens) (Q969F8 whole entry, looked up): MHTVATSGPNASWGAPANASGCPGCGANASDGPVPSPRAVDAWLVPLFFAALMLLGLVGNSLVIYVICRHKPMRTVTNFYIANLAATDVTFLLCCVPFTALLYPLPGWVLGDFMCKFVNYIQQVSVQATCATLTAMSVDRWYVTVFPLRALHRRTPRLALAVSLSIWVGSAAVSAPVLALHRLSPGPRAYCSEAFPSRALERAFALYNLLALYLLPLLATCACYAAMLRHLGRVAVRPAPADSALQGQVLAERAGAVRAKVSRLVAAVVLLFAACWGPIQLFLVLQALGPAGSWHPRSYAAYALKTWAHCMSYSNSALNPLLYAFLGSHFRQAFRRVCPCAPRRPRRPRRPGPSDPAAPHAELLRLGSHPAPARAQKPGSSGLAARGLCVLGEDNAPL
Sequence of Muscarinic acetylcholine receptor M1 (Homo sapiens) (P11229 whole entry, looked up): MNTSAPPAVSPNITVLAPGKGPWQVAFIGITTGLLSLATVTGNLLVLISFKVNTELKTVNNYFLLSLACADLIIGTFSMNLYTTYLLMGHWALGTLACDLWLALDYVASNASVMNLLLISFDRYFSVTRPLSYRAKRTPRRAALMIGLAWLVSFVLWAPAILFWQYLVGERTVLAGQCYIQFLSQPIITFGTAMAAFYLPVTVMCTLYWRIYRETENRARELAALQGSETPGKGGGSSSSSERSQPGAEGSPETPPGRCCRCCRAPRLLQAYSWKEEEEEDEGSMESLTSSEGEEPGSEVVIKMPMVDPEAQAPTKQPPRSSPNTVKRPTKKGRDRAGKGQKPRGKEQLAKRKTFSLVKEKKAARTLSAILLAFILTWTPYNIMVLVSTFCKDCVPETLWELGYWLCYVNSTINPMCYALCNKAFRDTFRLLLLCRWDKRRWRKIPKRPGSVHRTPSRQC
Sequence of D(2) dopamine receptor (Homo sapiens) (P14416 whole entry, looked up): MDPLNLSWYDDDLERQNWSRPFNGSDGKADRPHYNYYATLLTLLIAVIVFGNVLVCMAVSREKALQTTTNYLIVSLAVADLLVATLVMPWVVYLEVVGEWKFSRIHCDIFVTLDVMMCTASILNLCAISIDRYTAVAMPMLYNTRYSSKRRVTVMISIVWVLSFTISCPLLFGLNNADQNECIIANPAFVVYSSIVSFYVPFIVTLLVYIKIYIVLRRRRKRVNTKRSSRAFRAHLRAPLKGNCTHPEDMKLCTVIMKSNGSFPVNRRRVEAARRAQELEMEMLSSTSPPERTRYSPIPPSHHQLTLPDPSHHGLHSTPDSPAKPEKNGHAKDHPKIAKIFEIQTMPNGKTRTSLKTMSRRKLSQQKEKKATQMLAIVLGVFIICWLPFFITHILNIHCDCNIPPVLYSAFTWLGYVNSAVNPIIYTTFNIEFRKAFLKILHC

COP(=S)(OC)Oc1cc(Cl)c(I)cc1Cl
inactive: Potency [1] | Potency [2] | Potency [3] | Potency [4] | Potency [5] | Potency [6] | Potency [7] | Potency [8] | Potency [9] | Potency [10] | Potency [11] | Potency [12] | Potency [13] | Potency [14]

CCN(CC)C(C)C(=O)c1ccccc1 (stereo not drawn)
inactive: Potency [1] | Potency [2] | Potency [4] | Potency [5] | Potency [7] | Potency [8] | Potency [15] | Potency [9] | Potency [10] | Potency [11] | Potency [13] | Potency [14]

O=C(NC(=O)c1c(F)cccc1F)Nc1cc(Cl)c(OC(F)(F)C(F)F)c(Cl)c1
inactive: Potency [16] | Potency [2] | Potency [17] | Potency [18] | Potency [4] | Potency [5] | Potency [19] | Potency [6] | Potency [7] | Potency [8] | Potency [9] | Potency [11] | Potency [13] | Potency [14]

CC(=O)[O-].CC(=O)[O-].CC(=O)[O-].[Sb+3]
inactive: activity change [16] 0.655% [at 2.04 µM, hits give high values] | activation [2] -0.454% [at 2.04 µM] | activity change, negative = cytotoxicity [3] 0.868% [at 2.33 µM] | activity change, negative = cytotoxicity [4] -3.59% [at 2.33 µM] | activity change, negative = cytotoxicity [5] 11.8% [at 2.33 µM] | activity, negative = inhibition [6] 0.713% [at 2.12 µM] | activity, negative = inhibition [8] 9.52% [at 2.17 µM] | activation [15] -0.154% [at 2.72 µM] | activation [9] -0.0591% [at 3.27 µM] | activity change, negative = inhibition [10] -4.85% [at 3.27 µM] | activity change, negative = inhibition [11] -10.7% [at 3.27 µM] | activation [13] 0.942% [at 3.27 µM] | activity change, negative = inhibition [14] -1.4% [at 3.28 µM]

O=[N+]([O-])c1cccc(CCl)c1
inactive: Potency [16] | Potency [2] | Potency [3] | Potency [4] | Potency [5] | Potency [6] | Potency [7] | Potency [8] | Potency [15] | Potency [9] | Potency [10] | Potency [11] | Potency [13] | Potency [14]

Clc1c(Cl)c(Cl)c(Cl)c(Cl)c1Cl
inactive: activity change [16] -0.0134% [at 5.22 µM, hits give high values] | activation [2] 0.0562% [at 5.23 µM] | activation [17] -0.641% [at 5.99 µM] | activation [18] -0.077% [at 5.99 µM] | activity change, negative = cytotoxicity [3] -8.08% [at 5.99 µM] | activity change, negative = cytotoxicity [4] 3.81% [at 5.99 µM] | activity change, negative = cytotoxicity [5] 19.3% [at 5.99 µM] | activity, negative = inhibition [6] 3.79% [at 5.62 µM] | activation [7] -3.36% [at 7.02 µM] | activity, negative = inhibition [8] 4.33% [at 5.58 µM] | activation [9] 0.371% [at 8.39 µM] | activity change, negative = inhibition [10] -9.17% [at 8.39 µM] | activity change, negative = inhibition [11] -5.22% [at 8.39 µM] | activation [12] 15.9% [at 8.39 µM] | activation [13] -1.37% [at 8.39 µM] | activity change, negative = inhibition [14] -2.06% [at 8.38 µM]

CC(=O)[O-].CC(=O)[O-].O.O.O.[Pb+2]
inactive: Potency [1] | Potency [2] | Potency [3] | Potency [4] | Potency [5] | Potency [6] | Potency [7] | Potency [8] | Potency [15] | Potency [9] | Potency [10] | Potency [11] | Potency [13] | Potency [14]

C[C@@H]1O[C@@H](O[C@@H]2C=C3CC[C@@H]4[C@H](CC[C@]5(C)[C@@H](c6ccc(=O)oc6)CC[C@]45O)[C@@]3(C)CC2)[C@H](O)[C@H](O)[C@H]1O
inactive: Potency [16] | Potency [1] | Potency [2] | Potency [17] | Potency [18] | Potency [3] | Potency [11] | Potency [12] | Potency [13] | Potency [14]
active: Potency [20] 10.6 nM
